# This is a sample that favours compounds with a hit; in the whole collection about 19% have one here.
# IL1B secr inh: qHTS for Inhibitors of Inflammasome Signaling: IL-1-beta AlphaLISA Primary Screen. THP-1 LPS/ATP IL-1B secretion, AlphaLISA, 16 h; hits give low values. activity change, % at 57.5 µM. AID 743279, 2014. 4.7% of 360,000 active; in the data active = activity change below about -50%; inconclusive = mostly about -30% to -49%
#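 Secreted IL-1B measured by AlphaLISA bead assay after 16 h compound exposure of THP-1 cells; compounds (final up to 57.5 uM) added 1 h before LPS (250 ng/mL) and ATP (1.25 mM) stimulation; lower signal means less secretion.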
# uPA generation: qHTS for Inhibitors of Cell Surface uPA Generation | cell surface uPA generation assay, qHTS | Potency, µM (doses to about 38.3 µM), usual class: inhibitors | 0.31% of 330,000 active | AID 540303, 2011; active = well fitted inhibition curve with a large enough effect; inconclusive = small, poorly fitted or top-dose-only effect; inactive = no such curve, though single readings can be large or run the other way; tested in mouse RAW 264.7 cells; also: nearly all actives have a fitted effect of over 55% in size
# DT40 TDP1 no CPT: qHTS for Inhibitors of human tyrosyl-DNA phosphodiesterase 1 (TDP1): qHTS in cells in absence of CPT; DT40 Tdp1-/- hTDP1 cells, no CPT, ATP luminescence, 48 h; Potency, µM (top dose mostly 46.2 µM), most hits filed as inhibitors; 15% of 420,000 active; AID 686978, 2013; also: nearly all actives have a fitted effect of over 55% in size
#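 Chicken DT40 Tdp1-/- cells stably complemented with human TDP1 were seeded at 400 cells/well with DMSO in place of 20 nM camptothecin. After compound pinning, cells grew at least 48 hr at 37 °C; viability read by CellTiter-Glo luminescence.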
# HT1080 IDH1KD tx: qHTS for induction of synthetic lethality in tumor cells producing 2HG: qHTS for the HT-1080-IDH1KD cell line. HT-1080 IDH1 knockdown viability, ATP luminescence, 48 h. Potency, µM (highest dose often 46.1 µM), usual class: cytotoxic. 2% of 360,000 active. AID 686971, 2013
#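 Knockdown cells (IDH1KD HT-1080) received compounds 2 h after plating at 750 cells/well and were kept 48 h at 37 °C in 5% FBS RPMI. A CellTiter-Glo luminescence read gave % activity for curve fitting.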
# DT40 TDP1 CPT: qHTS for Inhibitors of human tyrosyl-DNA phosphodiesterase 1 (TDP1): qHTS in cells in presence of CPT; Potency, µM (doses to about 46.2 µM), hits mostly inhibitors; chicken DT40 Tdp1-/-;hTDP1 cells + 20 nM CPT, ATP luminescence, 48 h; 12% of 420,000 active; also: nearly all actives have a fitted effect of over 55% in size
#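 Cell growth measured by CellTiter-Glo luminescence after a minimum 48 h, 37 C compound exposure with 20 nM CPT in Tdp1-knockout DT40 cells stably expressing hTDP1, seeded 400/well; qHTS titration format.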
# HT1080-NT tox: qHTS for induction of synthetic lethality in tumor cells producing 2HG: qHTS for the HT-1080-NT fibrosarcoma cell line | HT-1080-NT fibrosarcoma viability, CellTiter-Glo ATP luminescence, 48 h | Potency, µM (titrated, usually from 46.1 µM), usual class: cytotoxic | 1.6% of 360,000 active;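 also: NT is the 2HG producing partner of a matched IDH1 knockdown line; nearly all actives have a fitted effect of over 55% in size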
#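 Fibrosarcoma NT cells, 750 per well in 5% FBS RPMI, were exposed to compound for 48 hours. Viability: CellTiter-Glo luminescence.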
# A number is an active result; . = inactive; ? = inconclusive; / = not tested or not shown; [ ] = another dose, or the depositor's remark. Unless noted, calls follow the shape of the dose curve; as a rule, active = well fitted curve in the direction sought with a large enough effect; inconclusive = small, poorly fitted or top-dose-only effect, or another doubt; inactive = no such curve, though single readings can be large; an effect the other way counts as inactive or inconclusive.
SMILES,IL1B secr inh,uPA generation,DT40 TDP1 no CPT,HT1080 IDH1KD tx,DT40 TDP1 CPT,HT1080-NT tox
O=C(Cc1ccccc1)NCC(=O)OCC(=O)c1ccc2ccccc2c1,/,/,.,/,.,/
OCCC1CN(Cc2cccc3c2OCO3)CCN1C1CCCC1 (configuration not stated),.,.,.,.,.,.
CC(C)Cc1cc(C(=O)Nc2ccc3c(c2)OCO3)no1,.,?,.,5.2µM,.,?
Cc1ccc2cc3cc(C(=O)N(CC(=O)NC4CCCC4)c4cccc(C)c4C)sc3nc2c1,.,.,18.4µM,.,23.1µM,.
COc1ccc(CN=C2NN=C(c3ccccc3)CS2)cc1,.,.,?,.,.,.
CCCOc1ccc(-c2nc(C#N)c(N3CCC(C(N)=O)CC3)o2)cc1,?,/,.,?,.,?
O=c1c(N2CCc3ccccc3C2)csc2ccc(Br)cc12,/,/,?,/,23µM,/
CC(C)C[C@H]1CNC(=S)N1CC1CCCN1C[C@H](CC(C)C)N1C[C@H](Cc2ccccc2)N(CC2CCCCCC2)C1=S (some centres not stated),.,.,23µM,.,?,.
CC(C)OCCCn1c(SCc2ccccc2Cl)nc2c(sc3ccccc32)c1=O,/,/,.,/,.,/
CCOC(=O)c1sc(NC(=O)c2nc3nc(C)cc(C(F)F)n3n2)c(C(=O)OC(C)C)c1C,/,/,.,/,.,/
O=c1c(-c2nnc(SCc3ccc(Cl)c(Cl)c3)o2)cccn1Cc1ccccc1,.,.,21µM,.,?,.
CCOc1cc(S(=O)(=O)N2CCC(Cc3ccccc3)CC2)c(OCC)cc1-n1cnnn1,.,.,.,.[9.24 µM],.,.
O=C(CCC(=O)N(CC(=O)NC1CCCC1)C1CCCCC1)Nc1ccccn1,.,.,.,.,.,.
CC(Oc1ccc2ccccc2c1)C(=O)NNC(=O)Nc1ccccc1F (configuration not stated),-50,.,.,.,.,.
Cc1nn(C)c(Oc2cccc(Cl)c2)c1C#N,.,.,23.1µM,.,?,.
Cc1nc(-c2ccc(S(=O)(=O)NCc3ccc(OC(C)C)cc3)cc2)co1,/,/,26µM,/,?,/
O=C(CC1(O)C(=O)N(Cc2ccccc2)c2ccc(Br)cc21)c1ccccc1 (configuration not stated),/,/,5.8µM,/,15µM,/
O=S(=O)(NCC(Nc1ccc(Cl)cc1)c1ccccc1)c1ccccc1 (configuration not stated),-92,.,16µM,?,?,?
CCN(C(=O)CN1C(=O)NC2(CCCC2)C1=O)c1nc2c(C)cccc2s1,.,/,13µM,.,?,.
COCCn1c(CNC(=O)c2ccc(C)cc2)nc2cccnc21,/,/,.,/,.,/
COc1ccc(NC(=O)CN(c2ccccc2OC)S(C)(=O)=O)c(OC)c1,/,/,.,/,.,/
CCC(=O)NC(c1ccc(OC)c(OC)c1)c1cc(Cl)c2cccnc2c1O (configuration not stated),.,.,4.6µM,?,4.1µM,?
Cc1nc(SCC(=O)Nc2ccccc2Cl)c2c(C)c(C)sc2n1,.,.,?,.,?,.
N#Cc1c(Oc2ccc3ccccc3c2)sc(C(=O)c2ccccc2)c1N,-107,.,?,.,?,.
Cc1ccc2nc(N(Cc3cccnc3)C(=O)C3COc4ccccc4O3)sc2c1 (configuration not stated),/,/,.,/,.,/
SMILES,IL1B secr inh,uPA generation,DT40 TDP1 no CPT,HT1080 IDH1KD tx,DT40 TDP1 CPT,HT1080-NT tox
O=C(NCCc1csc(-c2ccccc2)n1)c1ccc(Br)o1,.,.,20.6µM,.,?,.
Cc1nc2sc(C(=O)NCc3ccc(Cl)cc3)c(NC(=O)c3ccccc3)c2c(C)c1C,/,/,?,/,13µM,/
COc1ccc(C(=O)/C=C/c2ccc(OC3CSC3)cc2)cc1OC,-88,.,18µM,.,?,?
COc1ccc(C(=O)N/C(N)=N/c2nc3ccccc3o2)cc1,.,.,.,?,.,?
CC(/C=C/c1ccccc1)=N\NC(=O)c1ccncc1,.,.,.,?,.,.
CCCCOc1ccc(C2c3c(-c4ccccc4O)n[nH]c3C(=O)N2Cc2ccncc2)cc1OC (configuration not stated),/,/,23.1µM,/,?,/
CCOC(=O)[C@]12CCCC=C1N(Cc1cccc3ccccc13)C(=O)[C@H](CC(=O)N1CCOCC1)C2,.,/,.,.,?,.
CC12CCC(C(=O)Nc3cc(Cl)ccc3Cl)(C/C1=N\O)C2(C)C (configuration not stated),.,/,?,.,.,.
COc1ccc2c(c1)[C@H]1[C@H](CO2)[C@H](c2ccccc2)[C@]2(C)C(=O)Nc3ccc(C)cc3C(=O)N12,.,?,?,.,?,.
O=[N+]([O-])c1ccc(CN2CC(N3CCCC3)CS2(=O)=O)cc1 (configuration not stated),.,/,.,.,.,.
Cc1noc(-c2ccc(-c3noc(-c4ccc([N+](=O)[O-])c(C)c4)n3)cc2)n1,/,/,.,/,.,/
COc1ccc(NC(=O)Cn2c(=O)ccc3cc(S(=O)(=O)N4CCCC4)ccc32)cc1Cl,/,/,13µM,/,16µM,/
CNc1nc2ccccc2n1/N=C/c1cccc(OC)c1OC,.,/,21µM,.,?,.
NC(=O)c1nsc(C(=O)N(c2ccc3c(c2)OCCO3)C(C(=O)NCC2CCCO2)c2ccc(F)cc2)c1N (configuration not stated),.,.,18.4µM,.,14.6µM,.
Cc1ccc2c(c1)cc(C(=O)Nc1ccc(F)cc1F)n2C,/,/,7.31µM,/,?,/
COc1ccc(S(=O)(=O)N(C)c2ccc(C(=O)NCC3CCCO3)cc2)cc1OC (configuration not stated),.,.,.,.,.,.
